Source: PubChem
Bead autofluor = compound fluorescence in toxin protease inhibitor counterscreen; compound autofluorescence counterscreen, microsphere flow cytometry; hits give high values; fluorescence intensity (test concentration not listed); hit rate 3.1% among 360,000; AID 624483; in the data active = fluorescence intensity above about 16000; inconclusive = no clear call, values can overlap the other calls
Vc quorum ag = induces V. cholerae light production without autoinducers; V. cholerae BH1578 lux reporter, luminescence, 6 h; activation, % at 18.7 µM; hit rate 0.16% among 350,000; AID 588436; in the data active = activation mostly above about 9.7%, no sharp cut-off; inconclusive = no clear call, values can overlap the other calls; inactive = mostly below about 3.7%
BoNT F protease = blocks Botulinum neurotoxin F light chain protease; Multiplex microsphere protease cleavage assay, flow cytometry; inhibition, % at 10 µM; hit rate 0.22% among 360,000; AID 588497; in the data active = inhibition above about 35%, passing the limit was not always enough; inconclusive = no clear call, values can overlap the other calls; note: plate controls were buffer without enzyme for full effect and enzyme alone for no effect
Anthrax LF prot = blocks Bacillus anthracis lethal factor protease. P15917. multiplex microsphere protease cleavage assay, LF. inhibition, % at 10 µM. hit rate 0.12% among 360,000; note: plate controls were buffer without enzyme for full effect and enzyme alone for no effect
Target sequence (P15917 whole entry, looked up): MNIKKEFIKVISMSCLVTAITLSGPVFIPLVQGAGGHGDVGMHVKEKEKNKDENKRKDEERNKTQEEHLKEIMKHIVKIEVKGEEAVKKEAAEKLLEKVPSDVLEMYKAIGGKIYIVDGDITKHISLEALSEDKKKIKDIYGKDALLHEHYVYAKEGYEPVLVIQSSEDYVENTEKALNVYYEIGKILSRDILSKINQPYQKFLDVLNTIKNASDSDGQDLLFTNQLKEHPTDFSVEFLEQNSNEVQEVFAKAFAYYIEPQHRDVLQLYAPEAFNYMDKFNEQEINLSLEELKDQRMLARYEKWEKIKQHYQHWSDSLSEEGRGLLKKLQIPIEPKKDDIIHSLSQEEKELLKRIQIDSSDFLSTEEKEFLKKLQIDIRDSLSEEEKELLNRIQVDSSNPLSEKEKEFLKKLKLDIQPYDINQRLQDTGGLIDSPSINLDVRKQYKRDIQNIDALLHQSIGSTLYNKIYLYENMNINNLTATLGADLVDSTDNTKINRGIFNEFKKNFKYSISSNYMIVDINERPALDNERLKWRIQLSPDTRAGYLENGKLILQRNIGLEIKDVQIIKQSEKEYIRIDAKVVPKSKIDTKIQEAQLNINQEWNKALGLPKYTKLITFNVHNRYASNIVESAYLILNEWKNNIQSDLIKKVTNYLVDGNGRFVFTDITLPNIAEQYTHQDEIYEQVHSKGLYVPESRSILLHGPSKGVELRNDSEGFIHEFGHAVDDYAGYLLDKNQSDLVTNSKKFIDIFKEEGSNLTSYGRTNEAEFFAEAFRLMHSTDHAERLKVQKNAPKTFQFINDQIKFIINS
BoNT A protease = blocks Botulinum neurotoxin A light chain protease. multiplex microsphere protease substrate cleavage, flow cytometry. inhibition, % at 10 µM. hit rate 0.17% among 360,000. AID 588499; note: plate controls were buffer without enzyme for full effect and enzyme alone for no effect
* hit, by the source's call; i = inactive; ? = inconclusive; . = no result given. Hits are enriched below; roughly 3.5% of the tested compounds scored in any of these assays. Cut-off read from the data, not from the text of the source, unless noted: active = inhibition above about 30%; inconclusive = no clear call, values can overlap the other calls; inactive = below that.

SMILES	Bead autofluor	Vc quorum ag	BoNT F protease	Anthrax LF prot	BoNT A protease
CN1CCc2c(sc3c2C(=O)NC(c2ccco2)N3)C1 (configuration not stated)	18769*	i	-7	-2	6
CN(Cc1ccccc1)C1(CNC(=O)CCC(F)(F)F)Cc2ccccc2C1	4234	-1	?	1	-7
CCN(CC)CCP(=O)(c1ccccc1)c1ccccc1	9468	-2	-5	-5	0
CCCSc1nc(C)c(C(C)=O)cc1C#N	2073	-7	-11	-6	-1
Cc1cc(C(=O)NCCC2=CCCCC2)c(C)o1	16581*	0	0	0	0
Cc1cccc(OCCCn2ccnc2)c1	21296*	i	-2	-2	?
Cc1ccc(NC(=O)CC2NCCNC2=O)cc1 (configuration not stated)	3699	-5	4	-2	0
O=C1CN(C(=O)CSc2nncn2-c2ccccc2)c2ccccc2N1	21221*	i	-4	-1	-2
CCc1cccc(CC)c1NC(=O)COC(=O)c1cccc(-c2ccc(OC(C)=O)cc2)c1	1972	i	-6	0	-1
COc1ccc(N2C(=O)C3C4C=CC(C4)C3C2=O)c(OC)c1 (configuration not stated)	22210*	1	1	1	0
O=C(CSc1ncnc2c1oc1ccccc12)Nc1cccc(Cl)c1	21833*	i	-7	1	-7
CC(=O)OCCn1c2nc(=O)[nH]c(=O)c-2nc2cc(C)c(C)cc21	2682	-1	42*	-10	8
COC(=O)Nc1ccc(NC(C)=O)cc1	23186*	0	-1	-1	-1
CC1=C(C#N)C(NC(=O)C2CC2)(C(F)(F)F)C(=O)N1 (configuration not stated)	2441	-2	4	0	0
O=C(CSc1nnc(-c2ccccc2)n1-c1ccccc1)c1ccc[nH]1	2210	0	-8	-1	0
CC(=O)NC(c1ccccc1)c1cccnc1 (configuration not stated)	16197*	-2	-1	-1	0
CCOc1ncccc1C(=O)OCC(=O)c1cc(OC)c(OC)c(OC)c1	4885	-1	-7	2	-2
Cc1ccc(C23CC4CC(CC(C(=O)NC(C)C(N)=O)(C4)C2)C3)cc1 (configuration not stated)	5969	0	-5	-2	0
OCC1OC(n2cnc3c(NCc4ccccc4O)ncnc32)C(O)C1O (configuration not stated)	3705	-1	-6	-5	0
CCCc1cc(=O)[nH]c(SCC(=O)Nc2ccc(OCc3ccccc3)cc2)n1	8974	i	3	2	0
CN(c1ccccc1C(=O)Nc1ccc(S(=O)(=O)N2CCCCC2)cc1)S(C)(=O)=O	20379*	i	-7	1	-2
Cc1cccc2cc(CN(CC3CCCO3)C(=O)NC3CCCCC3)c(=O)[nH]c12 (configuration not stated)	5393	0	-10	-5	0
CN1CCN(/C=N/C2=C(C#N)C(c3ccccc3)C3=C(CC(C)(C)CC3=O)O2)CC1 (configuration not stated)	22390*	3	-4	-2	-1
CCCCOC(=O)c1ccc(NC(=O)c2ccccc2OC)cc1	2532	0	2	0	0
O=c1[nH]c(SCc2ccccc2Cl)nc2c1CCC2	23543*	i	-2	-2	-3
SMILES	Bead autofluor	Vc quorum ag	BoNT F protease	Anthrax LF prot	BoNT A protease
O=S(=O)(Cc1ccccc1)N1CCCC(c2nc(-c3ccc(F)cc3)no2)C1 (configuration not stated)	21682*	0	3	-4	1
CN(Cc1ccccc1)C(=O)c1cnc2n(c1=O)CCS2	19652*	2	4	1	?
Cc1ccc(OCC(=O)NN=C2c3ccccc3-c3ccccc32)cc1	23454*	0	0	1	-1
C/C(=N\OC(=O)c1ccc(Cl)cc1)c1nccs1	24861*	i	-5	-2	-2
O=C(CN(Cc1ccccc1Cl)C(=O)c1csnn1)NCc1ccc2c(c1)OCO2	5985	0	3	1	-1
Cc1ccccc1NC(=O)C(=O)NNC(=O)COc1ccc2ccccc2c1	6071	0	-1	-2	0
O=C(O)c1ccccc1CC(CCc1ccccc1)C(=O)O (configuration not stated)	4210	i	-5	-4	0
Cc1ccc(S(=O)(=O)N2CCCCC2)cc1C(=O)NCCC1=CCCCC1	4532	i	?	2	1
COC(=O)CN(C#N)c1nc(NCc2ccccc2)nc(OC)n1	4257	0	-36	-6	-3
Cc1ccc(CN2CCN(Cc3ccc4cc(F)ccc4n3)CC2CCO)o1 (configuration not stated)	4114	-3	-4	2	1
CCC(=Nc1ccc(OC)cc1OC)c1c(O)n(C2CCCCC2)c(=O)[nH]c1=O	22084*	i	-1	-1	1
CC(=O)Nc1ccc(NS(=O)(=O)C(F)(F)F)cc1	19728*	-3	0	1	?
O=C(NC1(C(F)(F)F)NC(=O)N(Cc2cccnc2)C1=O)c1ccc(F)cc1 (configuration not stated)	23016*	-1	-3	-2	-1
O=C1C(c2ccc(F)cc2)N(Cc2ccc3c(c2)OCO3)C(=O)CN1C1CCCCC1 (configuration not stated)	20863*	0	-1	-6	-1
Cc1cc(N(CN2CCCC2=O)C(=O)c2ccc(F)cc2)no1	20214*	i	0	-2	0
O=C(O)C1CCCN1S(=O)(=O)c1ccc(Cl)cc1 (configuration not stated)	3194	i	-20	4	-2
COc1ccc(/C=N/NC(=O)C2CCN(c3ncc(C(F)(F)F)cc3Cl)CC2)cc1	22271*	i	-1	-2	?
CC(=O)c1cccc(-c2ccnc3c2CC(C(=O)Nc2cccc(NS(C)(=O)=O)c2)O3)c1 (configuration not stated)	3590	-1	-7	-4	0
Cc1cccc(C(=O)Nc2cccc(S(=O)(=O)NCc3ccco3)c2)c1	3714	2	0	3	0
O=C1CSC(c2ccccn2)N1c1ccc(Br)cc1 (configuration not stated)	3410	i	7	2	0
Cc1cccc(C)c1NCc1n[nH]c(=S)n1-c1ccccc1	4704	2	0	-1	0
COc1cccc(NC(=O)NCCCCc2ccccc2)c1	?	i	10	-3	0
COC(=O)c1ccc(NC(=O)c2sc3nc(-c4ccccc4)cn3c2C)cc1	21396*	-7	-1	-2	-1
COC(=O)COc1cccc(NC(=O)c2ccccc2)c1	24578*	i	-2	-10	?
CCCCNC(=O)CCCn1c(=S)[nH]c2cc3c(cc2c1=O)OCO3	20235*	-1	-3	-3	?
CC(OC(=O)c1cccc(S(=O)(=O)N2CCCC2)c1)C(=O)c1ccccc1 (configuration not stated)	4361	i	0	-2	0
Cc1cc(C)cc(NC(=O)CSc2nnc(-c3ccccc3C)o2)c1	19314*	i	0	-8	?
